Data on 23 molecules can be found in PubChem BioAssay AID652061 (Broad Institute, 2013).

The test in a line: enhancers of UUG start codon usage in yeast, dose response, S. cerevisiae, UUG firefly luciferase, cherry-pick, set 2 (AID 652061).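 Note: 0% = median DMSO signal and 100% = twice the DMSO signal.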 The settings on record: max activity: measured here: max activity, test 2, at 38 µM, test 2, stronger effect = higher value unless noted.

The other results are listed elsewhere or left out. The source made the active and inactive calls.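 Rule for the calls: active = signal increase whose fitted curve reaches an absolute level of 40 at a concentration under 10 µM; inactive = activity opposite to the expected increase, or the rest.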

`CC(=O)N1CC(=O)N(CC(=O)Nc2ccc(Br)cc2)C1=S`: the max activity is 9.59% [measured here: max activity, test 2, at 1.35 µM, test 2, stronger effect = higher value] and the outcome was inactive. Regarding `CC1CCCN(S(=O)(=O)c2ccc(N(C(=O)c3cnccn3)C(C(=O)NC3CCCCC3)c3cccs3)cc2)C1` (configuration not stated), the max activity was -8.84% [measured here: max activity, test 2, at 0.05 µM, test 2, stronger effect = higher value] and the outcome was inactive. For `Cc1onc(-c2ccc(Cl)cc2)c1-c1ccnn1S(=O)(=O)c1ccc(Cl)cc1`, in that order: 13.9% and “inactive”. `C[C@@H]1CN([C@@H](C)CO)S(=O)(=O)c2ccc(C#Cc3ccc(F)cc3)cc2O[C@H]1CN(C)C(=O)NC1CCCC1`: the max activity is 10% [at 2.85 µM, test 1, stronger effect = higher value] (inactive). Same read-out and setting: the same measure for `C[C@@H]1CN([C@@H](C)CO)C(=O)c2cc(Br)cnc2O[C@@H]1CN(C)C(=O)C1CCCCC1`: -6.87% [at 0.9 µM, test 1, stronger effect = higher value] (inactive); for `COc1ccc(NC(=O)N(C)C[C@H]2OCCCC[C@@H](C)Oc3ccc(NC(=O)NC4CCCCC4)cc3C(=O)N([C@@H](C)CO)C[C@H]2C)cc1`: 8.38% [at 26 µM, test 1, stronger effect = higher value] (inactive); for `O=C(N[C@H]1CC[C@@H](CCNS(=O)(=O)Cc2ccccc2)O[C@H]1CO)c1ccccc1F`: 8.33% [at 0.035 µM, test 1, stronger effect = higher value] (inactive). On the same count and under the same terms, as for `COc1ccc(CCN2C(=O)[C@@]3(Cc4ccccc42)c2ccccc2C(=O)N(Cc2ccccc2C(F)(F)F)[C@H]3c2ccc(CO)cc2)cc1`, the figure is 5.62% [at 26 µM, test 1, stronger effect = higher value] (inactive). As to `O=C1N=C(N2CCc3ccccc3C2)S/C1=C\c1ccc(O)cc1`, the max activity was 7.99% [measured here: max activity, test 2, at 12 µM, test 2, stronger effect = higher value] and the outcome was inactive.

Consider `CCOC(=O)C(=Cc1ccccc1OC)C(=O)OCC`, for which the max activity is 9.08% [measured here: max activity, test 2, at 0.15 µM, test 2, stronger effect = higher value] and the outcome was inactive.

With `CC1CCC(NC(=O)C2c3ccccc3C(=O)N2Cc2ccc3c(c2)OCO3)CC1` (configuration not stated), the max activity was -4.01% and the outcome was inactive.

`CN1CCN(C(=O)/C(=C\c2cccs2)NC(=O)c2cccs2)CC1`: the max activity was determined as 13.1% and the result was inactive. Regarding `O=C(COc1ccc(Cl)cc1)NCc1nnc(SCC(=O)NCC2CCCO2)o1` (configuration not stated), the max activity was -8.21% [measured here: max activity, test 2, at 0.15 µM, test 2, stronger effect = higher value] and the outcome was inactive.

In the case of `O=C(c1cccnc1)N1C[C@H]2[C@@H](c3ccccc31)[C@H](CO)N2C(=O)C1CC1`, the max activity was 24.4% [at 0.035 µM, test 1, stronger effect = higher value] (inactive). On to `CC(=O)Nc1ccccc1-c1cn(CC(=O)N2CCOCC2)nn1`, for which the max activity was 8.61% [at 75 µM, test 1, stronger effect = higher value] (inactive). With `O=C(C1CCC1)N1C[C@H]2[C@@H](c3ccccc31)[C@@H](CO)N2C(=O)c1ccccc1F`, the max activity is 6.68% [at 0.035 µM, test 1, stronger effect = higher value] (inactive). For `COCCCNC(=O)Cn1cc(C(=O)C2CC2)c2ccccc21`, the max activity was -7.83% [measured here: max activity, test 2, at 1.35 µM, test 2, stronger effect = higher value] and the result was inactive. With `CCc1cccc(C)c1N(C(=O)Cn1c(CO)nc2ccccc21)C(C)COC` (configuration not stated), the max activity is 6.66% [measured here: max activity, test 2, at 12 µM, test 2, stronger effect = higher value] and the outcome was inactive. Turning to `c1ccc(-n2cccc2)c(N2CCCCC2)c1`, the max activity is 8.5% [measured here: max activity, test 2, at 0.05 µM, test 2, stronger effect = higher value] and the result was inactive. `CC(C)C#Cc1ccc2c(c1)O[C@@H](CN(C)C(=O)CN(C)C)[C@@H](C)CN([C@H](C)CO)S2(=O)=O`: the max activity was -9.02% [at 0.3 µM, test 1, stronger effect = higher value] (inactive). On to `Cc1c(Nc2cc(N3CCCC(C)C3)c3nonc3c2[N+](=O)[O-])c(=O)n(-c2ccccc2)n1C` (configuration not stated), for which the max activity worked out at 9.02% and the result was inactive.

As to `Cc1ccc(F)cc1NC(=O)Cc1nn(C)c(=O)c2ccccc12`, the max activity was -14.8% [measured here: max activity, test 2, at 12 µM, test 2, stronger effect = higher value] and the outcome was inactive. Consider `C#CCSc1nnc(-c2sc3ccccc3c2Cl)o1`, for which the max activity was 6.33% [measured here: max activity, test 2, at 0.46 µM, test 2, stronger effect = higher value] and the outcome was inactive.
